Chronic BCR inh: inhibitors of chronic active B-cell receptor signaling. 340,000 compounds, 0.05% hits. ABC-DLBCL IkBa-CBG/CBR reporter, luminescence ratio, 4 h. Potency, µM (top dose mostly 46.1 µM), without a hit: top-dose activity change, negative = inhibition, usual class: inhibitors. AID 493014; active = well fitted inhibition curve with a large enough effect in the signal ratio, with a control signal flat, not every such curve was filed as active; inconclusive = small, poorly fitted or top-dose-only effect, or effect the other way, or a change in a side signal; the % refers to the signal ratio;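 note: potency is the fitted concentration of half-maximal effect; plate controls were basal doxycycline-induced cells for no effect and cells given 10 µM MG132 for full effect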
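Cell line TMD8 (human ABC DLBCL), stably expressing tet-inducible CBG68-IkBa fusion and CBR; IMDM/0.5% FBS; cpd up to 46 uM; dox induction, 4 h, 37C/5% CO2; dual luminescence; green/red ratio; MG132 control.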
LDHA block: LDHA (human) enzyme inhibition; purified LDHA, NADH/diaphorase-resazurin fluorescence; active compounds read low; activity change, % (values are at about 110 or 230 µM); P00338; 480,000 compounds, 0.15% hits; in the data active = activity change below about -30%; inconclusive = mostly about -25% to -30%;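 note: plate controls were DMSO wells for no effect and wells without enzyme for full effect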
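Human LDH5 (2 nM) was incubated with 0.06 mM NADH and 0.2 mM pyruvate for 5 min at room temperature in Tris pH 7.4. Remaining NADH was coupled through diaphorase/resazurin, and resorufin fluorescence was read at 0 and 20 min.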
12-LOX inh: blocks human arachidonate 12S-lipoxygenase. P18054. purified 12hLO, xylenol orange hydroperoxide absorbance. Potency, µM (titrated, usually from 108 µM), inactives show at the highest dose activity change, negative = inhibition, most hits filed as inhibitors. 580,000 compounds, 1.1% hits. AID 1671190; active = well fitted inhibition curve with a large enough effect; inconclusive = small, poorly fitted or top-dose-only effect, or another doubt; inactive = no such curve, though single readings can be large or run the other way; note: potency is the fitted concentration of half-maximal effect; % is set by controls: 0 for no effect and ±100 for the full control effect
Target sequence (P18054 whole entry, looked up): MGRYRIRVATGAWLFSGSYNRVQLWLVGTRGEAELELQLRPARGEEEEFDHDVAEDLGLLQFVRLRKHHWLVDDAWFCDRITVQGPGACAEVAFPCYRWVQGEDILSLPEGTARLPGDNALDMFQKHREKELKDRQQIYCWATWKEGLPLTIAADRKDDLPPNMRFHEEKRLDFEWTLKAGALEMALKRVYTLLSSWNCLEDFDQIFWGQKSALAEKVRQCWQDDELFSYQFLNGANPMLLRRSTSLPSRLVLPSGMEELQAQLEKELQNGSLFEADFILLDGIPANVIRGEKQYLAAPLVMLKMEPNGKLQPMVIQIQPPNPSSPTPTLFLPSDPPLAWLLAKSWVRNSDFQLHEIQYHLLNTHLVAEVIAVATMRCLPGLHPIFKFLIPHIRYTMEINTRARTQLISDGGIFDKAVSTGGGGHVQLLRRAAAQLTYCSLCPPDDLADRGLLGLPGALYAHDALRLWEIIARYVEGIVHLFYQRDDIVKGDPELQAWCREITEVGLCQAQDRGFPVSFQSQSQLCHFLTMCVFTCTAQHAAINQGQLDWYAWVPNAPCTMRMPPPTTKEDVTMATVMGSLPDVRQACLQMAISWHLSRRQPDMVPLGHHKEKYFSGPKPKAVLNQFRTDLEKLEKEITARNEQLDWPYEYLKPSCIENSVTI
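Purified human 12hLO (150 nM final) in 25 mM Hepes, 0.01% Triton X-100, pH 7.0 was preincubated 15 min at room temperature with compound. Then 40 uM arachidonic acid was added, 30 min. Hydroperoxide was read by Fe-XO absorbance ratio 573/405 nm.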
ClpP mod: qHTS Assay for Activators of ClpP; AID 651965, 2013; Potency, µM (titrated, usually from 57.5 µM), inactives show top-dose activity change, negative = active; purified B. subtilis ClpP, FRET peptide cleavage, 20 min; 340,000 compounds, 1.9% hits; active = well fitted falling curve with a large enough effect; inconclusive = small, poorly fitted or top-dose-only effect; inactive = no such curve, though single readings can be large or run the other way; note: potency is the fitted concentration of half-maximal effect; the source files actives as falling curves though it sought activators and does not explain the sign; nearly all actives have a fitted effect of over 65% in size
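ClpP 10 microg/mL final, pH 8 Tris/KCl buffer with BSA, glycerol, Tween-20; compound pinned in; FRET-FV substrate; RT 20 min; Ex320/Em430; ΔFRET vs ADEP 5.8 microM, DMSO, no enzyme.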
hERG WT inh: blocks the wildtype human KCNH2 potassium channel; 340,000 compounds, 0.37% hits; U2OS, BacMam KCNH2, thallium flux FluxOr; active compounds read low; activity change, % at 1.84 µM; Q12809;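 active = maximum activity change below -70%; inconclusive = maximum activity change between -70% and -50%; inactive = maximum activity change above -50%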; note: % is set by controls: 0 for no effect and ±100 for the full control effect
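U2OS cells were transduced with wild-type KCNH2 virus (2.03 x 10^8 / mL) for 4 h at room temperature, then cultured overnight at 37 C. Thallium flux was read with FluxOr dye. Rate constants were normalized to DMSO controls.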
KCNH2 3.1 block: KCNH2 3.1 (human) potassium channel inhibition | U2OS KCNH2 3.1, thallium flux FluxOr; active compounds read low | activity change, % (tested at about 1.8 µM) | 340,000 compounds, 0.95% hits;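 active = maximum activity change below -70%; inconclusive = maximum activity change from -70% to -50%; inactive = maximum activity change above -50%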;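 note: thallium influx rate constant from kinetic fluorescence after stimulation buffer; % is set by controls: 0 for no effect and ±100 for the full control effect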
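Kinetic fluorescence (2 min after stimulation buffer) measures Tl+ influx through KCNH2 3.1 expressed by viral transduction in U2OS cells; the rate constant is normalized against DMSO controls serving as positive and negative references.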
* marks the source's active call; other numbers are inactive results; [ ] = dose if it differs, or a comment. The list is not random: actives were taken first. Their share in the collection is about 3%.

CCOC(=O)c1cnc(SC)nc1Sc1ccccc1Cl was read as Chronic BCR inh inconclusive, LDHA block 1, 12-LOX inh 16%, ClpP mod 1%, hERG WT inh 9 and KCNH2 3.1 block -4.
CCOc1ccc2nc(N/C(N)=N/C(=S)Nc3ccc(OC)cc3)nc(C)c2c1 was read as Chronic BCR inh -4%, LDHA block -10, 12-LOX inh inconclusive, ClpP mod 4%, hERG WT inh -5 and KCNH2 3.1 block -18.
Cc1ccc(-c2cc3nc(C)cc(NCc4ccco4)n3n2)cc1 was read as Chronic BCR inh inconclusive, LDHA block 6, 12-LOX inh -12%, ClpP mod 28µM*, hERG WT inh -4 and KCNH2 3.1 block 12.
Screening O=C(CSCc1ccccc1Cl)N1CCN(c2ccccn2)CC1 returned Chronic BCR inh inconclusive, LDHA block -5, 12-LOX inh -15%, ClpP mod 32µM*, hERG WT inh -13 and KCNH2 3.1 block -12.
COc1ccc(-c2nn(-c3ccccc3)cc2/C=C/C(=O)OCC(=O)Nc2ccc(C#N)cc2)cc1 was read as Chronic BCR inh 3%, LDHA block -2, ClpP mod 28µM*, hERG WT inh 27 and KCNH2 3.1 block -12.
For COc1ccccc1CN1CC(C(=O)NCc2ccncc2)C2(CCOCC2)C1 (centres undefined) the results were 12-LOX inh 54%.
`Cn1cc(C(=O)NC2CCN(Cc3noc(C(C)(C)C)n3)CC2)cn1` gave LDHA block 0 and 12-LOX inh 8%.
Screening CCCn1c(NC(=S)Nc2ccccc2)nc2ccccc21 returned Chronic BCR inh inconclusive, LDHA block -5, 12-LOX inh 22µM*, ClpP mod 3%, hERG WT inh 3 and KCNH2 3.1 block 5.
Screening S=C(NCc1ccccc1)NCc1ccc(CNC(=S)NCc2ccccc2)cc1 returned Chronic BCR inh -2%, LDHA block -3, 12-LOX inh 25µM*, ClpP mod inconclusive, hERG WT inh 13 and KCNH2 3.1 block -3.
Screening O=C(NCCN1CCCCC1)c1cc2ccccc2[nH]1 returned Chronic BCR inh 0%, LDHA block -3, 12-LOX inh inconclusive, ClpP mod 18µM*, hERG WT inh 22 and KCNH2 3.1 block -8.
For CCCCCn1c(COc2ccc(Cl)cc2)n[nH]c1=S the results were LDHA block 7 and 12-LOX inh inconclusive.
Screening O=C(CNc1cccc2ccccc12)N/N=C/c1ccc([N+](=O)[O-])cc1 returned Chronic BCR inh inconclusive, LDHA block 19, 12-LOX inh -15% and hERG WT inh -19.
`Cc1cc(-c2ccccc2)c(C#N)c(N)n1` gave LDHA block -4, 12-LOX inh 0%, ClpP mod 32µM*, hERG WT inh -8 and KCNH2 3.1 block -6.
Screening CC(C)CCNC(=O)c1cn(CC(C)C)c(=O)c2c1c1ccccc1n2C returned Chronic BCR inh 2%, LDHA block -1, 12-LOX inh 0%, ClpP mod inconclusive, hERG WT inh -3 and KCNH2 3.1 block 4.
Screening COc1ccc2c(CC(=O)NCCN3C(=O)S/C(=C\c4cccnc4)C3=O)coc2c1 returned Chronic BCR inh -16%, LDHA block 0, 12-LOX inh 1%, ClpP mod 13µM*, hERG WT inh 9 and KCNH2 3.1 block -8.
Screening Cc1cc(C)c2nc(N3C(=O)C(O)=C(C(=O)c4ccco4)C3c3ccc(O)cc3)sc2c1 (centres undefined) returned Chronic BCR inh inconclusive, LDHA block -1, 12-LOX inh 25µM*, ClpP mod 0%, hERG WT inh 22 and KCNH2 3.1 block 25.
Screening CCOc1ccc(CN2CCCC(CNC(=O)c3ccc(F)cc3)C2)cc1CO (centres undefined) returned Chronic BCR inh 0%, LDHA block -13, 12-LOX inh -1%, ClpP mod 0% and KCNH2 3.1 block -101*.
`Cc1ccc(C)c(NC(=O)CCN2CC(C)CC(C)C2)c1` (centres undefined) gave Chronic BCR inh -1%, LDHA block -2, 12-LOX inh 2%, ClpP mod 0%, hERG WT inh -2 and KCNH2 3.1 block -73*.
Cc1cc(OCCCCCN2CCCC2)ccc1Cl was read as Chronic BCR inh 1%, LDHA block -18, 12-LOX inh inconclusive, ClpP mod -1%, hERG WT inh 75 and KCNH2 3.1 block -86*.

Screening data: PubChem, National Center for Advancing Translational Sciences (NCATS)
